# Inconclusive results are not listed. Where a call stands in place of a potency, no number is given. Active and inactive are the calls of the source. Calls come from the whole dose curve; as a rule, active = well fitted curve in the direction sought with a large enough effect; inconclusive = small, poorly fitted or top-dose-only effect, or another doubt; inactive = no such curve, though single readings can be large; an effect the other way counts as inactive or inconclusive.
# Key:
# [1] = qHTS of pediatric cancer cell lines to identify multiple opportunities for drug repurposing: Primary screen for TC32 cells (AID 1347089); note: nearly all actives have a fitted effect of over 60% in size
# In short: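 TC32 cells, 500-1,000/well in growth medium, compound-treated 48 h at 37 °C; viability from CellTiter-Glo luminescence. Primary screen: MIPE 11-point (0.78 nM–46 µM final), NPC 8-point (0.59 nM–46 µM final); confirmatory at 11-point dilutions.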
# [2] = qHTS of pediatric cancer cell lines to identify multiple opportunities for drug repurposing: Primary screen for DAOY cells (AID 1347090); note: nearly all actives have a fitted effect of over 55% in size
# In short: (§1)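 Viability measured as metabolically active cells via CellTiter-Glo luminescence following 48 hours of compound exposure, 11-point dilutions in confirmatory testing. 500-1,000 cells/well plated 5 hours before dosing; controls were DMSO and 2.3 µM bortezomib.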
# [3] = qHTS of pediatric cancer cell lines to identify multiple opportunities for drug repurposing: Primary screen for A673 cells (AID 1347092); note: nearly all actives have a fitted effect of over 45% in size
# In short: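 A673 cells (500-1,000 cells/well) were treated 48 hours at 37 degrees C with compounds at 11-point (0.78 nM to 46 µM) or 8-point (0.59 nM to 46 µM) dilutions. Viability read by CellTiter-Glo luminescence; concentration-response curves fitted.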
# [4] = qHTS of pediatric cancer cell lines to identify multiple opportunities for drug repurposing: Primary screen for SK-N-MC cells (AID 1347093)
# In short: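 Metabolically active cells were quantified by ATP-dependent luminescence (CellTiter-Glo, 15 min at room temperature) following 48 h treatment. Cells had been plated at 500-1,000 per well and settled for 5 h beforehand.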
# [5] = qHTS of pediatric cancer cell lines to identify multiple opportunities for drug repurposing: Primary screen for BT-37 cells (AID 1347094)
# In short: (§2)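 Readout: CellTiter-Glo luminescence, 48 h treatment. Controls DMSO (neutral) and bortezomib 2.3 µM final (positive). Potency and efficacy taken from primary-screen concentration-response curves.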
# [6] = qHTS of pediatric cancer cell lines to identify multiple opportunities for drug repurposing: Primary screen for NB-EBc1 cells (AID 1347095)
# In short: as §2
# [7] = qHTS of pediatric cancer cell lines to identify multiple opportunities for drug repurposing: Primary screen for SJ-GBM2 cells (AID 1347091)
# In short: as §1
# Potency is the fitted concentration of half-maximal effect.
SMILES,Potency [1],Potency [2],Potency [3],Potency [4],Potency [5],Potency [6],Potency [7]
CC1(C)SCCN(S(=O)(=O)c2ccc(OCC#CCO)cc2)[C@@H]1C(=O)NO,inactive,inactive,inactive,inactive,inactive,inactive,–
O=C(NOC[C@H](O)CO)c1ccc(F)c(F)c1Nc1ccc(I)cc1F,inactive,18.7 µM (active),5.9 µM (active),0.0469 µM (active),–,–,–
CCOc1ccn(-c2ccc(F)cc2)c(=O)c1C(=O)Nc1ccc(Oc2ccnc(N)c2Cl)c(F)c1,inactive,–,18.7 µM (active),13.2 µM (active),–,–,–
N#Cc1ccc(C(c2ccc(C#N)cc2)n2cncn2)cc1,inactive,–,–,–,–,inactive,–
COc1cc(F)c(F)c(Nc2ccc(I)cc2F)c1NS(=O)(=O)C1(C[C@H](O)CO)CC1,inactive,–,–,16.6 µM (active),inactive,inactive,–
OCCC#Cc1nc(-c2ccc(F)cc2)c(-c2ccncc2)n1CCCc1ccccc1,inactive,–,–,18.7 µM (active),–,16.6 µM (active),23.5 µM (active)
S=C(NCc1ccc2c(c1)OCO2)N1CCN(c2ncnc3c2oc2ccccc23)CC1,–,2.15 µM (active),1.71 µM (active),4.29 µM (active),–,–,inactive
Cn1c(=O)c(F)c(Nc2ccc(I)cc2F)c2c(=O)n(C[C@@H](O)CO)cnc21,–,18.7 µM (active),inactive,–,–,–,inactive
Nc1nccc(-c2ccc3noc(-c4ccc(Cl)cc4)c3c2)n1,inactive,–,7.43 µM (active),10.5 µM (active),–,inactive,–
CCn1c(-c2nonc2N)nc2cnc(Oc3cccc(NC(=O)c4ccc(OCCN5CCOCC5)cc4)c3)cc21,inactive,–,–,7.43 µM (active),–,inactive,0.235 µM (active)
O=C(Nc1ccc(F)c(C(F)(F)F)c1)Nc1nnc(-c2ccncc2)s1,inactive,–,–,20.9 µM (active),inactive,–,inactive
O=c1[nH]c(-c2ccc(C(F)(F)F)cc2)nc2c1CSCC2,inactive,–,14.8 µM (active),13.2 µM (active),–,–,inactive
O=C(Nc1cccnc1)N1CCC(Cc2cccc(Oc3ccc(C(F)(F)F)cn3)c2)CC1,–,14.8 µM (active),–,–,–,–,18.7 µM (active)
COc1ccc(COc2cc3oc(=O)c4cc(C(C)O)ccc4c3cc2OC)cc1 (stereo not given),inactive,–,–,–,–,10.5 µM (active),10.5 µM (active)
CCCc1nc2c(C)cc(-c3nc4ccccc4n3C)cc2n1Cc1ccc(-c2ccccc2C(=O)O)cc1,–,inactive,inactive,16.6 µM (active),inactive,inactive,inactive
COc1ccc(-c2ccc3c(N4CCOC[C@H]4C)nc(N4CCOC[C@H]4C)nc3n2)cc1CO,165 nM (active),–,0.0235 µM (active),0.0047 µM (active),54.4 nM (active),0.0332 µM (active),–
O=S(=O)(N=Cc1c(O)ccc2ccccc12)c1cccs1,inactive,–,–,9.35 µM (active),inactive,–,–

SMILES,Potency [1],Potency [2],Potency [3],Potency [4],Potency [5],Potency [6],Potency [7]
Cc1cc(-c2ccc(CC(=O)Nc3ccc(-c4cccnc4)cc3)cc2)ccn1,inactive,–,–,9.35 µM (active),inactive,–,–
COc1cc(Nc2ncc3c(n2)-c2ccc(Cl)cc2C(c2c(F)cccc2OC)=NC3)ccc1C(=O)O,186 nM (active),–,inactive,0.0743 µM (active),inactive,0.0332 µM (active),–
CN[C@@H](C)C(=O)N[C@H]1CCCC[C@H]2CC[C@@H](C(=O)N[C@@H](c3ccccc3)c3cn(CCCCc4ccc(CCCCn5cc([C@@H](NC(=O)[C@@H]6CC[C@@H]7CCCC[C@H](NC(=O)[C@H](C)NC)C(=O)N76)c6ccccc6)nn5)cc4)nn3)N2C1=O,inactive,–,–,6.62 µM (active),–,–,inactive
CCOc1cc(C(=O)Nc2ccc(Cl)c(-c3nc4ccccc4[nH]3)c2)cc(OCC)c1OCC,inactive,–,–,–,–,inactive,inactive
COCC(=O)NCC=Cc1ccc2ncnc(Nc3ccc(Oc4ccc(C)nc4)c(C)c3)c2c1,inactive,–,4.69 µM (active),–,–,–,–
COc1ccc(-c2c(-c3ccc(O)cc3O)n[nH]c2C)cc1,inactive,–,–,–,–,38.2 µM (active),–
CCOc1cc(C=C2C(=O)N(c3ccccc3)N=C2C)cc(Cl)c1OCC(=O)OC,inactive,–,–,11.8 µM (active),inactive,20.9 µM (active),–
CCOC(=O)N[C@@H]1CC[C@@H]2[C@@H](C1)C[C@H]1C(=O)O[C@H](C)[C@H]1[C@@H]2C=Cc1ccc(-c2cccc(F)c2)cn1,inactive,–,–,16.6 µM (active),–,–,–
CC(=O)NC(C)c1ccc(Oc2ccc(OC(C)C)cc2)cc1 (stereo not given),inactive,–,23.5 µM (active),13.2 µM (active),–,–,–
CCCn1c(=O)c2[nH]c(C34CC5CC3C[C@@H](C5)C4)nc2n(CCC)c1=O,–,inactive,18.7 µM (active),10.5 µM (active),inactive,–,16.6 µM (active)
Cc1ccc(-n2nc(C(C)(C)C)cc2NC(=O)Nc2ccc(OCCN3CCOCC3)c3ccccc23)cc1,inactive,–,–,0.662 µM (active),inactive,inactive,–
COCCNCCCn1c(C(=O)CF)c(-c2ccc(C)cc2)c2c(N)ncnc21,inactive,–,–,–,inactive,inactive,–
CC1(C)Cc2c(-c3ccccc3)c(-c3ccc(Cl)cc3)c(CC(=O)O)n2C1,inactive,–,–,26.4 µM (active),–,–,–
CN(C(=O)c1ccc(F)cc1C(F)(F)F)C1CCN(c2nnc(-c3ccnn3C)c3ccccc23)CC1,inactive,–,–,0.332 µM (active),inactive,inactive,–
COc1cc2c(cc1OC)CN(CCc1ccc(NC(=O)c3cccc4c(=O)c5cccc(OC)c5[nH]c34)cc1)CC2,inactive,–,–,10.5 µM (active),inactive,inactive,–
COc1ccc(-c2oc3cc(OC)ccc3c2C(=O)c2ccc(C#N)cc2)cc1,inactive,–,0.0935 µM (active),4.18 µM (active),685 nM (active),7.43 µM (active),1.18 µM (active)

# From PubChem BioAssay (NCATS)
